Hits are enriched below; roughly 11% of the tested compounds scored in any of these assays.
PNC inhibitor = High Content Assay for Compounds that inhibit the Assembly of the Perinucleolar Compartment | PC3M PTB-GFP, PNC prevalence imaging, 16 h; stronger effect = lower value | activity change (PNC), negative = inhibition, % at 10 µM | actives 3.1% (n = 140,000);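 active means readout at or below -70, meaning at least 70% loss of cells showing the perinucleolar compartment, a nuclear body marking cancer cells; inconclusive means readout between -30 and a set limit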;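 further: plate controls were DMSO wells for no effect and camptothecin positive control wells for full effect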
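Compounds are pinned in duplicate onto adhered PC3M cells stably expressing GFP-tagged PTB and incubated 16 h at 37 C. Cells are then fixed, nuclei stained with Hoechst, and PNC-positive cells counted.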
12-hLO inh = qHTS Assay for Inhibitors of 12-hLO (12-human lipoxygenase); actives 0.12% (n = 150,000); Polyunsaturated fatty acid lipoxygenase ALOX12 (Homo sapiens), P18054; AID 1452, 2008; purified 12-hLO, xylenol orange hydroperoxide absorbance; Potency, µM (titrated, usually from 57.1 µM), for inactives: at the top dose activity change, negative = inhibition, actives largely listed as inhibitors; further: potency means the concentration at half of the fitted maximal effect; nearly all actives have a fitted effect of over 55% in size
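Hydroperoxide output read as Fe(III)-xylenol orange absorbance, 573-to-405 nm ratio, after 30 min reaction with 40 uM arachidonic acid. Enzyme: 150 nM purified human 12hLO, 15 min compound preincubation; 25 mM Hepes pH 7.0, room temperature.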
HPGD inh = qHTS Assay for Inhibitors of HPGD (15-Hydroxyprostaglandin Dehydrogenase). 15-hydroxyprostaglandin dehydrogenase [NAD(+)] (Homo sapiens), P15428. purified HPGD, NADH fluorescence kinetic, PGE2 substrate. Potency, µM, without a hit: top-dose activity change, negative = inhibition, usual class: inhibitors. actives 4.3% (n = 150,000); active means well fitted inhibition curve with a large enough effect, not every such curve was filed as active; inconclusive means small, poorly fitted or top-dose-only effect, or another doubt; inactive means no such curve, though single readings can be large or run the other way; further: potency means the concentration at half of the fitted maximal effect
Target sequence (P15428 whole entry, looked up): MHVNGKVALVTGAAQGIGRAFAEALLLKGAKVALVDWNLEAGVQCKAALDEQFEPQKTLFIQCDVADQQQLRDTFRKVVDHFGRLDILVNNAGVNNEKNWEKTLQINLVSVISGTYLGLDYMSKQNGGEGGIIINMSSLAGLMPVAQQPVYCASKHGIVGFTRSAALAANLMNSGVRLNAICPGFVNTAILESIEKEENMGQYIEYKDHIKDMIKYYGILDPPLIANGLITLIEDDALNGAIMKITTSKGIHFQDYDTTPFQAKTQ
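NADH formation kinetics: reaction with 30 uM PGE2 and 1 mM NAD+ (final), 20 nM enzyme, Tris-HCl pH 8 with Tween 20, after 15 min compound preincubation at room temperature. Fluorescence change, last versus first of five reads.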
ALDH1A1 inh = qHTS Assay for Inhibitors of Aldehyde Dehydrogenase 1 (ALDH1A1); Aldehyde dehydrogenase 1A1 (Homo sapiens), P00352; Purified ALDH1A1, NADH fluorescence, propionaldehyde substrate; actives 7.3% (n = 220,000); AID 1030, 2008; Potency, µM (top dose mostly 75.3 µM), for the others: at the highest dose activity, negative = inhibition, hits mostly inhibitors; active means well fitted inhibition curve with a large enough effect, not every such curve was filed as active; inconclusive means small, poorly fitted or top-dose-only effect, or another doubt; inactive means no such curve, though single readings can be large or run the other way;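 further: potency means the concentration at half of the fitted maximal effect; plate controls were no enzyme wells and a reference inhibitor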
IMPase Li inh = qHTS Assay for Identifying the Cell-Membrane Permeable IMPase Inhibitors: Potentiation with Lithium. Potency, µM (doses to about 59.4 µM), for inactives: at the highest dose activity, negative = IMPase inhibition, usual class: inhibitors. actives 0.35% (n = 210,000). CHO-M1 cells, IP1 TR-FRET (IP-One), carbachol + lithium;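 further: IP1 builds up when IMPase is blocked and the TR-FRET signal falls; potency means the concentration at half of the fitted maximal effect; plate controls were basal vehicle for no effect and high inhibitor control for full effect; nearly all actives have a fitted effect of over 50% in size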
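Test compounds were applied to CHO-M1 cells previously cultured for 16–30 h at 2000 per well. A small lithium amount accompanied them; after 30 min at 37C, IP1 was quantified by TR-FRET.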
IMPase cell inh = qHTS Assay for Identifying the Cell-Membrane Permeable IMPase Inhibitors; AID 901, 2007; CHO-M1 cells, IP1 accumulation, HTRF TR-FRET ratio; 120,000 tested, under 10 active; inhibition (IP1 accumulation), % at 46.1 µM; active means well fitted curve in the direction sought with a large enough effect in the signal ratio, not every such curve was filed as active; inconclusive means small, poorly fitted or top-dose-only effect, or a change in a side signal; inactive means no such curve, though single readings can be large or run the other way; the % refers to the signal ratio;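 further: cells stimulated with carbachol in lithium chloride buffer; plate controls were DMSO basal wells for no effect and reference inhibitor wells for full effect; higher means more IMPase inhibition seen as more IP1 and lower FRET ratio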
Target sequence (P97697 whole entry, looked up): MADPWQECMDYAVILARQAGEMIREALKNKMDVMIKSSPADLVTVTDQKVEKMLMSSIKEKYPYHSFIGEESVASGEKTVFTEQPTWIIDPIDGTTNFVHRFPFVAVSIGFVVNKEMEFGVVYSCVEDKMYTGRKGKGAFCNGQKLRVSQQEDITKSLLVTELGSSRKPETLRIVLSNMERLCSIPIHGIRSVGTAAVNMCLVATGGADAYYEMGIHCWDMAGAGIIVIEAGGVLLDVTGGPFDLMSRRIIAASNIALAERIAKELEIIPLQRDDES
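In this qHTS, compounds (final up to 46 uM) act on CHO-M1 cells that are then activated through the M1 receptor with carbachol, in pH 7.4 buffer containing 50 mM LiCl, for 30 min. IP1 accumulation is quantified by the IP-One immunoassay.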
* = called active by the depositor; ? = inconclusive; . = no result shown; [ ] = dose if it differs, or a comment. Unless noted, the call rests on the fitted dose curve; in most records, active means well fitted curve in the direction sought with a large enough effect; inconclusive means small, poorly fitted or top-dose-only effect, or another doubt; inactive means no such curve, though single readings can be large; an effect the other way counts as inactive or inconclusive. Unless noted, on the % scale 0 is the no-effect control and ±100 the full control effect.

SMILES	PNC inhibitor	12-hLO inh	HPGD inh	ALDH1A1 inh	IMPase Li inh	IMPase cell inh
CN(C)C(=O)/N=N/C(=O)N(C)C	.	.	-2%	?	14%	.
COc1ncc2ncc(=O)n(Cc3ccc(F)cc3)c2n1	.	0%	-30%	13%	4%	.
CN(/C(=N\S(=O)(=O)c1ccccc1)C(F)(F)F)c1ccccc1	25	14%	-19%	28µM*	14%[38.3 µM]	9
O=C1c2ccccc2C(Cc2ccnc(F)c2)(Cc2ccnc(F)c2)c2ccccc21	.	-3%	3%	5%	16%	.
COc1cccc(-n2nnnc2SCC(=O)Nc2nc3c(s2)CCCC3)c1	?	-3%	25µM*	?	25%	9
CCc1ccccc1NC(=O)CN(Cc1ccccc1)S(=O)(=O)c1ccc(Br)cc1	.	.	.	.	.	-3
CC(=O)NCCNc1ccnc(-c2ccccc2C(F)(F)F)n1	.	.	.	?	-9%	.
CC1CCc2c(sc(N)c2C(=O)OC(C)C)C1 (centres undefined)	2	-17%	28µM*	11µM*	29%[38.3 µM]	0
O=[N+]([O-])c1cc(Cl)ccc1N1CCCC1	.	.	.	?	-5%	.
Cc1cccc(C)c1N1CCN(C(=O)Nc2ccc3c(c2)OCCO3)CC1	31	-10%	-11%	-6%	8%[38.3 µM]	3
COc1cc2c(-c3ccccc3Cl)nc3c(c(C)nn3-c3ccccc3)c2cc1OC	.	.	.	.	.	1
Cn1nnnc1SCC(=O)N1c2ccccc2Sc2ccccc21	?	1%	-10%	5%	15%[38.3 µM]	6
CC1CCc2c(sc3nc(SCC(=O)NCc4ccco4)nc(N)c23)C1 (centres undefined)	-10	-13%	14µM*	5%	-2%[38.3 µM]	8
COc1ccccc1N=Cc1nc(-c2ccccc2)oc1OC(C)=O	?	-5%	?	7.1µM*	27%	6
FC(F)Oc1ccc(NC(=S)Nn2cnnc2)cc1	.	.	.	7.9µM*	-5%	.
O=C(CSc1nc2ccccc2c(=O)[nH]1)c1ccc(O)c(O)c1	?	-29%	16µM*	?	25%[38.3 µM]	4
CC(Cc1ccccc1)NC(=O)CSc1nc2nc3c(cc2c(=O)n1-c1ccccc1)COC(C)(C)C3 (centres undefined)	-22	-1%	-9%	1.6µM*	-10%[38.3 µM]	8
O=C(CCSc1ccccc1)N1CCN(c2ccccc2)CC1	.	.	.	3%	1%	.
CCN(Cc1ccccc1)c1ccc(/C=N/NS(=O)(=O)c2ccc(C)c([N+](=O)[O-])c2)cc1	?	0%	?	3.2µM*	20%	2
CS(=O)(=O)N(Cc1ccc(C(=O)NN=C2CCCCCC2)cc1)c1ccccc1	9	-4%	-10%	16µM*	2%	.
O=C(NC1CCCCC1)C1CCC(CNS(=O)(=O)c2cccc3nsnc23)CC1 (centres undefined)	2	1%	-18%	?	13%[38.3 µM]	3
CCCCCC(=O)/C=C/C=C\CCCCCCCC(=O)O	.	1%	-3%	0%	5%	.
O=C(N/N=C/c1ccc(OCC(=O)N2CCCCC2)cc1)c1ccccc1	-4	0%	14µM*	18µM*	-3%[38.3 µM]	5
Clc1ccccc1CSc1nnc(-c2ccncc2)o1	5	-8%	-28%	-12%	-15%[38.3 µM]	3
Cn1cnnc1SCC(=O)Nc1ccc2nc(SCc3ccccc3F)sc2c1	-13	5%	-24%	13µM*	12%[38.3 µM]	-4
